PubChem BioAssay AID504848 (National Center for Advancing Translational Sciences (NCATS), 2011)
Among all 2,300 compounds or so, about 1,400 (61%) were called active. Another 29% or so got no clear call; they are omitted. Calls follow the shape of the dose curve; as a rule, active = well fitted inhibition curve with a large enough effect; inconclusive = small, poorly fitted or top-dose-only effect, or effect the other way; inactive = no such curve, though single readings can be large or run the other way. So high a share suggests a set chosen from earlier hits. The list shows a part of the results.

assay: Confirmation screen for delayed death inhibitors of the malarial parasite plastid, 96 hour incubation; also: nearly all actives have a fitted effect of over 60% in size; details: P. falciparum luciferase growth in erythrocytes; series mostly up to 28.7 µM; activity change, negative = inhibition: at the top concentration
Text: The goal of this screen is to discover new antimalarial compounds that act by inhibiting the development of the apicoplast in the malarial parasite Plasmodium falciparum. The biochemical processes that make this organelle essential for erythrocytic stage parasites are not well understood. However, antibiotics, such as azithromycin and tetracycline, which target the apicoplast translational machinery, have a potent antimalarial effect. […] We have developed a cell-based assay that measures parasite growth based on the expression of an integrated copy of a firefly luciferase reporter. To detect small molecules that cause this "delayed death phenotype, erythrocytes infected with the luciferase-expressing parasites were incubated with compounds for either one or two generations, corresponding to 48 and 96 hours, respectively. Compounds that inhibit parasite growth in the second generation, but not the first, should be enriched in antimalarials that target the apicoplast. Growth inhibition is detected by a decrease in luciferase activity. MLPCN Grant: R21 NS059500 Assay Provider: David Fidock and Eric Ekland, Columbia University Keywords: NIH Roadmap, MLPCN, MLI, MLSMR, qHTS, NCGC, qHTS, malaria, luciferase, viability
Four microliters of culture medium (RPMI 1640 with 0.5% w/v Albumax (GIBCO), 24 mM sodium bicarbonate and 10 ug/mL gentamycin) were dispensed by a Multi-drop Combi into white solid 1536-well plates (Grenier) and 23 nL compound was added by a pin tool. Four microliters of infected erythrocytes (2% hematocrit, 0.1% parasitemia final concentration) in culture medium were dispensed and the plates incubated for 96 hours at 37 C in 5% CO2. Two microliters of luciferase detection reagent was added and luminescence was detected by a ViewLux (PerkinElmer) reader
% is scaled to controls: 0 for no effect and ±100 for the full control effect; potency is read from the fitted curve at half-maximal effect.

SMILES | Potency | activity change, negative = inhibition
C/C(=N\NC(=O)c1ccc(Cl)c(Cl)c1)c1ccc(Br)s1 | 2 µM (active) | 
CCC1=C/C(=C/c2sc3ccccc3[n+]2CC)CC(C)(C)C1 | 0.355 µM (active) | 
O=C(NC1C=CS(=O)(=O)C1)c1sc2ccccc2c1Cl (stereo unspecified) | 0.398 µM (active) | 
COc1ccc(C(=O)/C=C/c2ccccc2)c(OC)c1 | 7.94 µM (active) | 
Cn1c(CCN2CCCC2)nc2cc(NS(=O)(=O)c3ccccc3)ccc21 | 3.55 µM (active) | 
COc1ccc(C(=O)NC2CC2)cc1OC1CCN(C/C=C/c2ccccc2)CC1 | 2.24 µM (active) | 
Cc1cc(NC(=O)COC(=O)c2c(Cl)cccc2Cl)no1 |  | -11.4% (inactive)
CC(=O)NC1=C(Nc2ccc(N(C)C)cc2)C(=O)c2ccccc2C1=O | 6.31 µM (active) | 
CCOc1ccccc1C(=O)NCC(=O)NCCc1ccc(S(N)(=O)=O)cc1 |  | 6.57% (inactive)
NNc1nc(-c2ccccc2Cl)c2cc(Br)ccc2n1 | 11.2 µM (active) | 
CC(=O)Nc1ccc(NC(=O)c2ccc(C3SCC(=O)N3CCc3ccccc3)cc2)cc1 (stereo unspecified) | 12.6 µM (active) | 
Cn1nnnc1Sc1ncnc2scc(-c3cccs3)c12 | 8.91 µM (active) | 
O=C(C1CC1)N1CCc2cc(Br)cc(S(=O)(=O)NCc3ccco3)c21 | 11.2 µM (active) | 
COc1cccc(-c2ccc3ncnc(NCc4cccs4)c3c2)c1 | 5.01 µM (active) | 
Cc1c(OC(C)C(=O)NCc2cccnc2)ccc2c3c(c(=O)oc12)CCCC3 (stereo unspecified) | 1.26 µM (active) | 
O=S(=O)(c1cnc[nH]1)N1CCN(C(c2ccc(F)cc2)c2ccc(F)cc2)CC1 | 11.2 µM (active) | 
CC(C)CNC(=O)C(=O)Nc1cc2c3c(c1)C(C)C(=O)N3CCC2 (stereo unspecified) | 14.1 µM (active) | 
CCOc1ccc(/C=N/OCC(=O)Nc2ccc(OCc3ccccc3)cc2)cc1OC | 3.55 µM (active) | 
Cc1ccccc1C(=O)N1CCN(c2ccc(NC(=O)c3ccc([N+](=O)[O-])o3)cc2)CC1 | 6.31 µM (active) | 

SMILES | Potency | activity change, negative = inhibition
COc1ccc(NC(=O)CCCn2cc([N+](=O)[O-])cn2)cc1 |  | -11.8% (inactive)
COc1ccc(-n2c(C)cc(C(=O)COC(=O)Cc3n[nH]c(=O)c4ccccc34)c2C)cc1 | 3.55 µM (active) | 
CCN(CC)S(=O)(=O)c1cccc(NC(=O)c2cc(-c3cccs3)nn2-c2ccccc2)c1 | 12.6 µM (active) | 
COc1cc(/C=C2\COC/C(=C\c3ccc(O)c(OC)c3)C2=O)ccc1O | 3.55 µM (active) | 
CC(C)(C)n1ncc2c(=O)n(Cc3ccccc3Br)cnc21 | 12.6 µM (active) | 
COc1ccccc1N1CCN(C(=O)c2ccc3[nH]c4c(c3c2)CCCC4)CC1 | 11.2 µM (active) | 
Clc1cccc(CN2CCc3c([nH]c4ccccc34)C2)c1 | 12.6 µM (active) | 
O=C(CNC(=O)c1cccc(S(=O)(=O)N2CCc3ccccc32)c1)Nc1ccc(F)c(F)c1F | 11.2 µM (active) | 
O=C(CCCO)NNc1c2ccccc2nc2ccccc12 | 6.31 µM (active) | 
CCOc1ccccc1NC(=O)COc1coc(CN2CCc3ccccc3C2)cc1=O | 11.2 µM (active) | 
O=C1CN(C(=O)c2ccc(Cl)c(S(=O)(=O)N3CCc4ccccc43)c2)c2ccccc2N1 | 12.6 µM (active) | 
COc1ccc(-c2nc3c(c(=O)c4ccccc4n3C)c(=O)n2Cc2ccccc2)cc1 | 7.08 µM (active) | 
Cc1nn(-c2ccccc2)c(C)c1/C=N/n1c(-c2ccccc2Br)n[nH]c1=S | 11.2 µM (active) | 
CC1(C)Cc2c(ccc3ccccc23)C(c2cc3ccccc3oc2=O)=N1 | 4.47 µM (active) | 
O=S(=O)(c1ccc(Cl)c(Cl)c1)c1snnc1-c1ccccc1 | 7.94 µM (active) | 
CCc1c(C(=O)NCCc2cccc(C)c2)[nH]c(C)c1C(C)=O | 12.6 µM (active) | 
Cc1cccc(NC(=O)COC(=O)c2cccc3c2C(=O)c2ccccc2C3=O)c1C | 12.6 µM (active) | 
COc1ccc2nc3oc(C(=O)NCc4cccs4)cc3cc2c1 | 2.24 µM (active) | 
CCCc1cc(NCc2ccccn2)n2nc(C)c(-c3ccccc3)c2n1 | 3.55 µM (active) | 

SMILES | Potency | activity change, negative = inhibition
COc1cccc(-c2sc3ccc(OC)cc3c2-c2cc(F)cc(OC)c2)c1 | 10 µM (active) | 
COc1ccc(NC(=O)c2cccc(NC(=O)c3ccccc3)c2)c(OC)c1 | 8.91 µM (active) | 
O=C(/C=C/c1ccccc1)/C=C/c1ccccc1 | 2.51 µM (active) | 
Oc1ccc(Cl)cc1CNc1cnc2ccccc2c1 | 11.2 µM (active) | 
c1ccc2oc(Cc3ccc(Cc4nc5ccccc5o4)cc3)nc2c1 | 8.91 µM (active) | 
COc1cc(CNC(=O)CCn2nc(C)c3c(C)n(-c4ccccc4)nc3c2=O)cc(OC)c1OC | 12.6 µM (active) | 
COc1ccc(-c2c(-c3cc(OC)cc(OC)c3)n(C)c3ccc(-c4ccc5[nH]ccc5c4)cc23)cc1 | 6.31 µM (active) | 
CCC1CCCCN1CCCNC(=O)Cn1c(=O)c2cccn2c2cccnc21 (stereo unspecified) |  | -16.3% (inactive)
COC1C(OC(=O)/C=C/C=C/C=C/C=C/C(=O)O)CCC2(CO2)C1C1(C)OC1CC=C(C)C (stereo unspecified) | 0.0501 µM (active) | 
COc1ccc(S(=O)(=O)N2CCC(C(=O)Nc3ccccc3N3CCCCC3)CC2)cc1OC | 7.94 µM (active) | 
COc1ccc2c(C)c(CCC(=O)NC3CC3)c(=O)oc2c1C | 3.55 µM (active) | 
CCOc1ccc(N(C(=O)c2snc(C(N)=O)c2N)C(C(=O)NCC2CCCO2)c2c[nH]c3ccccc23)cc1 (stereo unspecified) | 2.82 µM (active) | 
Cc1cccc[n+]1CC(=O)Nc1ccc([N+](=O)[O-])cc1 | 12.6 µM (active) | 
CC(Oc1ccccc1F)C(=O)Nc1ccc2ccccc2c1 (stereo unspecified) |  | 11.9% (inactive)
CCN(CC)S(=O)(=O)c1ccc(N2CCc3ccccc3C2)nc1 | 14.1 µM (active) | 
COc1ccc([C@@]2(C(C)C)ON(c3ccccc3C(F)(F)F)C2=O)cc1 | 0.501 µM (active) | 
CCOC(=O)c1cc2c(nc1NC(=S)Nc1ccccc1)CC(C)(C)OC2 | 12.6 µM (active) | 
COc1ccc(NC(=O)CN2CCN(S(=O)(=O)c3ccc(Br)cc3)CC2)c(OC)c1 | 7.94 µM (active) | 
